# Screens: PubChem BioAssay, Johns Hopkins Ion Channel Center
# KCNQ2 block: rat KCNQ2 potassium channel inhibitors, primary screen, cell-based, CHO-K1, FluxOR thallium flux, B-score. AID 2156, 2009. B-score at 10 µM. 20 min; active compounds read low. Potassium voltage-gated channel subfamily KQT member 2 (Rattus norvegicus), O88943. 310,000 compounds, 1.1% hits;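 active means fluorescence ratio B-score at most minus 3 library SDs, with starting brightness B-score within 2 library SDs, cut at about -5.5 in these data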
# Target sequence (O88943 whole entry, looked up): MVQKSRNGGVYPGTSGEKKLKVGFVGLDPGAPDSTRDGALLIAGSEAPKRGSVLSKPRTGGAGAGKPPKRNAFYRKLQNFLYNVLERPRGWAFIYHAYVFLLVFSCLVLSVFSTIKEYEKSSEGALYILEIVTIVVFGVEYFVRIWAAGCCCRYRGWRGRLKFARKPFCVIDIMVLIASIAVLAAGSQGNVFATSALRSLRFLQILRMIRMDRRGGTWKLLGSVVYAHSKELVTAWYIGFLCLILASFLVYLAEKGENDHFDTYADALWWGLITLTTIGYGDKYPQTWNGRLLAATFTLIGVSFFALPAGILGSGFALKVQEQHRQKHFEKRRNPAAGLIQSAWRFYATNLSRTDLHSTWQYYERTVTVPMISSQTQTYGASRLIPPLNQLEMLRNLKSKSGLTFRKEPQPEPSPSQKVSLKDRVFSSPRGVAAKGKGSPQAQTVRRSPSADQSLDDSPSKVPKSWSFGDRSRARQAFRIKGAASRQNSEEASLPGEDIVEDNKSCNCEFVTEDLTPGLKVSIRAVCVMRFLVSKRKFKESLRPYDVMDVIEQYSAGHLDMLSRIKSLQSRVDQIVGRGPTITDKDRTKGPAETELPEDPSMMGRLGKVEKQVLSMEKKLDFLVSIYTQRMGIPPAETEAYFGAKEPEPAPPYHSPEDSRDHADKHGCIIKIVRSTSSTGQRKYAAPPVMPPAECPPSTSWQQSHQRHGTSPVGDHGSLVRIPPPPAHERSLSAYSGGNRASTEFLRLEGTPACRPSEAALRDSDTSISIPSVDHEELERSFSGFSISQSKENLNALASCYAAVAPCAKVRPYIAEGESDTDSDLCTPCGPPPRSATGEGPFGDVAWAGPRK
# KCNQ2 pot: potentiators of rat KCNQ2 potassium channel; Potassium voltage-gated channel subfamily KQT member 2 (Rattus norvegicus), O88943; CHO-K1 KCNQ2, FluxOR thallium flux fluorescence; active compounds read high; B-score at 10 µM; 310,000 compounds, 0.54% hits;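 active means fluorescence ratio B-score at least 3 SD of library B-scores, with initial fluorescence B-score within 3 of them, cut at about 5.3 in these data; same plate scores as AID 2156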;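 further: B-score of peak minus minimum over baseline fluorescence ratio after K+ and Tl+ stimulus; positive B-score means potentiation of KCNQ2 with more thallium influx and brighter signal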
# Hits are given with their value; n = inactive; x = not tested or not shown. A selection: hits, their analogues and other compounds. The true share with any hit is near 1.6%.
SMILES,KCNQ2 block,KCNQ2 pot
COc1cc2c(cc1OC)CN(CC(=O)Nc1cccc(C)c1)CC2,n,x
Cc1ccc(N2CC(C(=O)OCc3nnc(-c4ccccc4)o3)CC2=O)cc1 (stereo not given),n,n
Cc1onc(-c2ccccc2)c1C(=O)NC(=S)Nc1sc2c(c1C#N)CCC(C)C2 (stereo not given),n,10
CCN1C(=O)[C@H]2[C@@H](c3ccc(-c4ccc(C(C)=O)cc4)c(OC)c3)N[C@@](Cc3ccccc3)(C(=O)OC)[C@H]2C1=O,n,x
O=C(NCCC1CCCCN1S(=O)(=O)c1ccccc1)C(=O)NC1CC1 (stereo not given),n,x
COc1cccc(/C=N/NC(=O)CNC(=O)COc2ccccc2)c1O,n,n
Cc1cc(S(=O)(=O)N2CCCCC2CCNC(=O)C(=O)NCC2CCCO2)ccc1F (stereo not given),n,x
CCc1c(C(=O)N2CCCN(C)CC2)csc1C,n,n
O=C(NCC(c1cccnc1)N1CCOCC1)Nc1ccccc1 (stereo not given),n,x
COc1ccc(/C(N)=N/OC(=O)CSc2ccccc2)cc1OC,-6,n
CCCCOc1ccc(C(=O)N/C(=C\c2cccc([N+](=O)[O-])c2)C(=O)OC(C)C)cc1,-6.05,n
COc1ccc(NCc2nnc(SCC(=O)c3ccc(OC)cc3)o2)cc1,n,n
CCOC(=O)c1c(C(=O)OCC)c(C)n(CCc2ccccc2)c1C,-5.8,n
O=S(=O)(c1ccccc1)C(/C=N\O)/C=C/c1ccccc1 (stereo not given),-6.29,n
CCn1cc(CN2CCC(n3nccc3NC(=O)c3ccc4c(c3)OCO4)CC2)c(C)n1,n,n
CCc1cc2cc(C(=O)N3CCN(Cc4ccccc4)CC3)sc2s1,-5.76,n
NC[C@@H]1O[C@H](C23CC4CC(CC(C4)C2)C3)Cc2c1ccc(O)c2O,-5.85,n
CCn1c(NCc2c[nH]c3ccccc23)nc2ccccc21,-6.5,n
COC(=O)c1ccccc1NC(=O)c1ccc(COc2cc(C)cc(C)c2)o1,-6.38,n
CCOC(=O)C1CCN(Cc2ccccn2)CC1,n,x
COCc1nc2oc3ccccc3c(=O)c2cc1C(=O)OC,n,x
O=C(CN(C(=O)CNC(=O)c1ccco1)c1ccc(F)cc1)NC1CCCCC1,n,n
O=C(COC(=O)C1CC2CCCC(C1)C2=O)NNC(=O)c1ccccc1F (stereo not given),n,x
Cn1c(=O)cc(C(=O)N/N=C/c2ccc(F)cc2)[nH]c1=O,n,n
CC(=O)Nc1ccc(NC(=O)C(=O)NCC(c2ccco2)N2CCc3ccccc3C2)cc1 (stereo not given),n,x
SMILES,KCNQ2 block,KCNQ2 pot
Brc1ccc(-c2ncc3ccccn23)cc1,n,x
Cc1ccsc1CN(C(=O)c1ccc([N+](=O)[O-])cc1)C1CCS(=O)(=O)C1 (stereo not given),n,x
CC1CCC2C(=O)N(c3ccc(C(=O)Oc4cccc5cccnc45)cc3)C(=O)C2C1 (stereo not given),n,x
O=C(Nc1ccccc1)/C(=C/c1cccc(Br)c1)NC(=O)c1ccco1,n,n
CCn1c(SCc2ccc(Cl)cc2Cl)nc2nc3c(cc2c1=O)CCCC3,n,x
CC(C)CN(C)C(=O)CCc1nnc(Cc2cccc(C(F)(F)F)c2)o1,n,x
CCn1nc(C(=O)OCC(=O)c2ccc(F)cc2)c2ccccc2c1=O,n,n
CCCC1(C(=O)OC)NC(c2ccc(OC)c(OC)c2)C2C(=O)N(c3cccc(C(C)=O)c3)C(=O)C21 (stereo not given),n,x
CCc1ccccc1NC(=O)NC(C)c1ccc2c(c1)OCO2 (stereo not given),n,n
CC(C)(C)c1ccc(NC(=O)CNC2CCCc3ccccc32)cc1 (stereo not given),-6.9,n
CC1(C)Cc2c(C#N)c(N3CCCC3)nc(-c3ccco3)c2CO1,-9.1,n
COc1ccc(N2CCN(C(=O)c3oc4ccccc4c3C)CC2)cc1,n,x
COc1cccc(C(=O)NCC(c2cccs2)N2CCc3ccccc32)c1 (stereo not given),n,x
CN(Cc1ccccc1)C(=S)NC(=O)c1cccs1,n,n
Cn1nc(C(=O)OCC(=O)Nc2ccc3ccccc3c2)c2ccccc2c1=O,n,n
O=C(CN(Cc1ccco1)C(=O)c1cccc(Cl)c1)Nc1c(Cl)cc(Cl)cc1Cl,-5.7,n
CCOC(=O)N1CCN(CCC(=O)Nc2ccc(C)cc2)CC1,n,n
O=C1CC(=C(c2ccccc2)c2ccccc2)C(=O)N1CCN1CCN(c2cccc(Cl)c2)CC1,-5.6,n
C=CCn1c(=O)c(C(=O)Nc2ccccc2O)c(O)c2ccccc21,n,x
CCOC(=O)c1ccc(NC(c2ccc(N(C)C)cc2)P(=O)(OC(C)C)OC(C)C)cc1 (stereo not given),-6.5,n
Cc1cc(C)n(-c2nc3ccccc3c(=O)n2OCC(=O)N(C)C)n1,n,n
Cc1nc(N2CCC(C)CC2)c2c(C)c(C(=O)O)sc2n1,n,n
